Compounds without any hit were thinned out: in the full panel of roughly 83,000, 20% have a hit.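 For each line, cells grew in 96-well plates with the test compound present at a single concentration for 48 hours.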 A number with no mark means an inactive call. The source made the active and inactive calls. How the source made its calls: active means growth percent below 10; inactive means the rest.
Tests used:
Experiment in all cases: NCI-60 one-dose screen, 48 h (100 = growth as untreated, 0 = no growth, -100 = all killed)
Details in all cases: 10 µM unless noted
[1] = tested on: NCI-H23 lung
[2] = tested on: NCI-H226 lung
[3] = tested on: NCI-H322M lung
[4] = tested on: HOP-62 NSCLC
[5] = tested on: NCI-H460 lung
[6] = tested on: HOP-92 NSCLC
[7] = tested on: NCI-H522 lung
[8] = tested on: A549/ATCC NSCLC
[9] = tested on: 786-0 renal
[10] = tested on: COLO 205 colon

| SMILES | growth [1] | growth [2] | growth [3] | growth [4] | growth [5] | growth [6] | growth [7] | growth [8] | growth [9] | growth [10] |
| --- | --- | --- | --- | --- | --- | --- | --- | --- | --- | --- |
| Cc1ccc(Cc2cnc(NC(=O)/C=C/c3ccc(C)o3)s2)cc1 | 56% | 69.9% | 48.1% | 53.6% | 12% | 59.5% | 19.3% | 35.7% | 42% | 23.2% |
| CCOC(=O)CC1CSC(N/N=C/c2ccc(F)c(Br)c2)=N1 (stereo not given) | 99.8% | 104% | 109% | 94.2% | 112% | 105% | 86.2% | 91.2% | 100% | 110% |
| ClCCn1cnc2c(SCc3ccccc3)ncnc21 | 72.4% | 65.4% | 75.3% | 66.6% | 12.2% | 63.7% | 65.8% | 40% | 64.8% | 52.4% |
| COc1ccc(/C=C(/C(=O)N2CCNCC2)c2cc(OC)c(OC)c(OC)c2)cc1O | 49.9% | 88.7% | 50% | 56.4% | 37.6% | 48.7% | 0.313% (active) | 41.6% | 95.5% | 25.9% |
| C=C1C(=O)O[C@H]2[C@H]1CC/C(COC(=O)NCc1ccc(Cn3c(=O)sn(-c4ccccc4)c3=O)cc1)=C\CC[C@@]1(C)O[C@@H]21 | 91.7% | 55.1% | 92.7% | 126% | 81.3% | 10.3% | -70.6% (active) | 114% | 39.7% | 3.5% (active) |
| CCCCCCCCCCCCCCCCCCOc1ccccc1CC(=O)NCC[N+](C)(C)C | 51.6% | 61.6% | 66.9% | 5.94% (active) | 22.5% | -5.43% (active) | 7.44% (active) | 40.8% | 16.2% | -85.2% (active) |
| O=C(NCCCCCCNC(=O)OCc1ccc2c(Cl)cc(Cl)c(O)c2n1)OCc1ccc2c(Cl)cc(Cl)c(O)c2n1 | -69.2% (active) | 1.25% (active) | 43.6% | -42.5% (active) | -30.7% (active) | -60.1% (active) | -57.4% (active) | -39.6% (active) | -63.1% (active) | -82.5% (active) |
| Nc1ncnc2c1N=C(c1ccc(Cl)cc1)CC(c1cccc(Nc3ccnc4cc(Cl)ccc34)c1)N2 (stereo not given) | 66.8% | 87.5% | 84.1% | 70.4% | 75.6% | 44.7% | 93.8% | 84.5% | 67.5% | 66.2% |
| Cn1cc(-c2csc(-c3cn(C)c4ccccc34)n2)c2cnccc21 | 83.2% | 112% | 66.6% | 42.1% | -46.2% (active) | 55.5% | 16.7% | 15.3% | -87.9% (active) | -68% (active) |
| CSc1ccc2c3c(n(CCCn4ccnc4)c(=O)c2c1)-c1ccccc1C3=O | 30.7% | 69.2% | 71.7% | 34.7% | 11.5% | 83.2% | 19.3% | 47.9% | 20.4% | 57.9% |
| COCCn1cc(-c2nc(-c3c[nH]c4ncccc34)cs2)c2ccccc21 | 40.7% | 48.2% | 43.4% | 47.2% | 22.6% | 2.56% (active) | 46.7% | 52.2% | 77.9% | 24.8% |
| COC(=O)c1sccc1-c1cc(O)c(C(=O)Nc2ccccc2)s1 | 83% | 90.9% | 93.3% | 92.2% | 104% | 97.9% | 90.9% | 91.5% | 106% | 102% |
| Cc1ccc2c(c1)nc(C)n2-c1ncnc2c1CC(C)c1cc(O)ccc1N2C (stereo not given) | 65.7% | 74.1% | 64% | 37.8% | 19.7% | 24.7% | 23.6% | 31% | 33.4% | 98.5% |
| CCCC(=O)NC(c1ccc2c(c1)OCO2)c1cc(Cl)c2cccnc2c1O (stereo not given) | 48.3% | 50.4% | 42.1% | 23.1% | 22.7% | 39.4% | 13.8% | 30.7% | 32.4% | 11.5% |
| CN(C)CCCNC(=O)c1cncnc1Nc1ccc2c(ccn2Cc2cccc(F)c2)c1 | 95.6% | 99.4% | 98.6% | 99.9% | 95.5% | 78.3% | 98.2% | 84.9% | 79.5% | 84.6% |
| OC1(c2ccccc2)c2ccccc2N(c2ccccc2)c2ccc(Cl)cc21 (stereo not given) | -49.4% (active) | -80.7% (active) | -90.3% (active) | -91.7% (active) | -48.4% (active) | -76.8% (active) | -86.8% (active) | -12.5% (active) | -94.6% (active) | -85.7% (active) |
| Cn1c(=O)[nH]c(=O)c2nc3c(nc21)-c1ccccc1C3=O | 95.6% | 92.2% | 102% | 94.3% | 102% | 100% | 96.4% | 106% | 101% | 114% |
| COCCOC(C)C(/C=N/NC(N)=S)=N/NC(N)=S (stereo not given) | 49.8% | 72.2% | 89.8% | 72.4% | 85.8% | 101% | 94.5% | 78.3% | 99.3% | 90.6% |
| CC(C)(C)CC(C)(C)Nc1c(-c2c(O)c3ccccc3oc2=O)nc2sc3ccccc3n12 | 44.1% | 56.7% | 42.5% | 23.1% | 16.6% | 10.8% | 32.8% | 30.9% | 35.6% | 28.7% |
| O=C(/C=C/C12c3ccccc3C(c3ccccc31)C1C(=O)NC(=O)C12)c1ccco1 (stereo not given) | 28.7% | 81.6% | 30.2% | 17.7% | 11% | 24% | 17% | 55.4% | 41.1% | 45.8% |
| COC12C=C/C(=C(/C(=O)OCCSc3ccnn3C)C(=O)CCCCCCCCC3(OC)C=C/C(=C(/C(=O)OCCSc4ccnn4C)C(=O)CCCCCCCC1)O3)O2 | -44% (active) | -53.6% (active) | 11.6% | 27.9% | 3.85% (active) | -18.9% (active) | -17.3% (active) | 5.51% (active) | -29.2% (active) | -41.7% (active) |
| N#Cc1c(-c2cccc(Cl)c2)cc(-c2cccnc2)[nH]c1=O | 85.6% | 87.9% | 94.4% | 69.5% | 96.3% | 80.2% | 76.1% | 93% | 96.7% | 93.4% |
| Nc1ncccc1O | 78% | 94.1% | 98.8% | 99.5% | 49.3% | 105% | 61.4% | 77.9% | 111% | 92.6% |
| O=S(Nc1ccccc1)c1ccc(Cl)cc1 (stereo not given) | 105% | 99.9% | 104% | 92% | 95.1% | 103% | 82.8% | 78.9% | 103% | 102% |
| O=S(=O)(N=C1C(Cl)=C(Cl)C(=NS(=O)(=O)c2ccccc2)C(Cl)=C1Cl)c1ccccc1 | 73.3% | 97.5% | 97.4% | 91.5% | 39.1% | 134% | 39.3% | 74.4% | 118% | 98.4% |
| Cc1nn(C)c2ncnc(N/N=C/c3cccc(O)c3O)c12 | 20.8% | 42.7% | 14.7% | 4.24% (active) | 2.65% (active) | 23.3% | 19.9% | 20.9% | 2.11% (active) | -3.31% (active) |
| CC(C)=CC(=O)N[C@H]1CC[C@]2(C)C3CC[C@]4(C)C(C(C)N(C)C)=CCC4C3CCC2[C@H]1O (stereo not given in full) | 65% | 99.6% | 57.5% | 66.6% | 18.6% | 41% | 89.4% | 75.5% | 48.2% | -14.9% (active) |

— PubChem BioAssay (NCI)
